An excerpt weighted towards active compounds, which were near 32% of everything screened.
CYP2C19 act – increases human CYP2C19 enzyme activity; P33261; recombinant CYP2C19, luciferin-H EGE luminescence; active compounds read high; 0 = fully inhibited enzyme, 1 = untreated enzyme; activation factor at 5 µM; 96,000 tested, under 10 active;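 active means activation factor of at least 2 at 5 µM in the primary screen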;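 further: 0 = wells with 2.5 mM tranylcypromine and 1 = vehicle-only wells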
Target sequence (P33261 whole entry, looked up): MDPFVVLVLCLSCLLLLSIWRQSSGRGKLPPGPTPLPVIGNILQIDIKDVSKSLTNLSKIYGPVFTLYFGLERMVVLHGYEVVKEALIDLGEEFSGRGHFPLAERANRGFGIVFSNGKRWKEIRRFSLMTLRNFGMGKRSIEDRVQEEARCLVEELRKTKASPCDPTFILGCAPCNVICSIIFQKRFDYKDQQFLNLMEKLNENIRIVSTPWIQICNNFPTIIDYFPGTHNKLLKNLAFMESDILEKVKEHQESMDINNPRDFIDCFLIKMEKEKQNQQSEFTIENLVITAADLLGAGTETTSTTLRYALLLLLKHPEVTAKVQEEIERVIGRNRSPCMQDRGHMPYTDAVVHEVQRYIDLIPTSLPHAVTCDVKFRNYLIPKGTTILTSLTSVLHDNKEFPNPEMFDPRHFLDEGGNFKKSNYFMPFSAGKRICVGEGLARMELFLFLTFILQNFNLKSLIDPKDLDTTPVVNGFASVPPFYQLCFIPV
PostGolgi yeast – growth inhibition of a yeast mutant, post-Golgi transport screen | post-Golgi transport phenotypic cell assay | 98,000 compounds, 0.9% hits | inhibition, % at 10 µM;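 further: yeast cells grown in 1536-well plates; yeast grown about 18 h at 30C before absorbance read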
CYP2C9 activ – CYP2C9 (human) activation; 96,000 compounds, 1.4% hits; recombinant CYP2C9, luciferin-H conversion, luminescence; active compounds read high; factor 1 = untreated enzyme, 0 = blocked; P11712; activation factor at 5 µM;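 active means activation factor of 2 or more for CYP2C9 at a 5 µM dose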;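 further: 0 = sulfaphenazole-blocked wells and 1 = vehicle-only wells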
CYP2C19 inhib – blocks human cytochrome P450 2C19 | P33261 | CYP2C19 Supersomes, luciferin-H EGE luminescence, 30 min | inhibition, % at 5 µM | 96,000 compounds, 21% hits;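 active means CYP2C19 inhibition above a set limit at 5 µM in the primary screen, cut at about 50% in these data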;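 further: plate controls were negative control wells for no effect and 2.5 mM tranylcypromine positive control for full effect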
PostGolgi ctrl – inhibits growth of the yeast control strain. efflux-deficient yeast background strain, growth absorbance A615, 16 h. inhibition, % at 10 µM. 98,000 compounds, 5% hits
CYP2C9 inhib – inhibitors of human CYP2C9 | inhibition, % at 5 µM | 96,000 compounds, 20% hits | CYP2C9 Supersomes, luciferin-H conversion, luminescence;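 active means blocking of liver enzyme CYP2C9 beyond about 50% at 5 µM, limit read from the data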
Active calls of the source: *; / = no result shown. Unless noted, no stated cut-off is given here; in the data, active means inhibition above about 30%; inactive means the rest.

SMILES	CYP2C19 act	PostGolgi yeast	CYP2C9 activ	CYP2C19 inhib	PostGolgi ctrl	CYP2C9 inhib
Fc1ccc(CSc2nncn2NC/C=C/c2ccccc2)cc1	0.3	8	0.8	69*	23	25
COc1cc(CN(C)CCc2ccccn2)cc(OC)c1OC	1	-1	1	3	7	0
COC(=O)c1cc(-c2ccc(Br)cc2)n[nH]1	0.3	-6	0.8	69*	0	17
C#CCOC(=O)CCC(=O)Nc1cc(OC)nc(OC)n1	1	0	1	-3	1	3
CCOc1ccc(S(=O)(=O)NCCOC)cc1C	0.1	-3	3*	89*	45*	-198
CC(C)C(=O)N(c1ccc2oc(=O)sc2c1)S(=O)(=O)c1ccccc1	0.9	16	1	7	19	3
c1ccc(SCc2nc3ccccc3[nH]2)nc1	0.1	-1	0.5	90*	-5	48
CC(=O)Nc1c(C(=O)N2CCCCCC2)cnn1-c1ccccc1	1	1	1.1	-4	10	-10
CCOC(=O)c1cccc(NC(=O)CCS(=O)(=O)c2ccc(Br)s2)c1	0.7	-3	0.5	30	4	48
CCn1c(COc2cccc(C)c2)nnc1SCC(=O)CC(=O)Nc1ccccc1OC	0.6	1	3.1*	36	0	-213
COc1ccc(S(=O)(=O)NCCC(C)C)cc1OC	0	-1	3.4*	96*	0	-237
Cc1nn(-c2ccccc2)c(Cl)c1C(=O)NCC(=O)O	1.2	1	1.1	-18	4	-13
COc1ccc(S(=O)(=O)N(CC(=O)N2CCCC2)Cc2ccccc2)cc1	0.6	-1	0.8	42	9	23
C=C(C)Cn1c(SCC)nc2ccccc2c1=O	0.1	1	0.7	88*	44*	35
CCOC(=O)COc1ccc(S(=O)(=O)NCc2ccco2)cc1	0.3	2	0.6	73*	2	42
O=C(NCc1nnc(SCC(=O)N2CCC(Cc3ccccc3)CC2)o1)c1ccccc1F	0.5	-2	0.3	47	25	72*
Cc1cc(NC(=O)CCOc2ccccc2)no1	0.7	/	0.8	26	/	18
N#Cc1c(SCc2cccc(Cl)c2)sc(C(=O)c2ccccc2)c1N	0.2	-1	0.1	81*	12	89*
Cc1ccc(OC(C)C)c(CN(CCO)CCO)c1	1	-1	1	0	7	-4
CC(=O)c1ccc(OCC(O)CN2C(C)(C)CC(O)CC2(C)C)cc1 (centres undefined)	0.9	6	0.6	12	1	38
Cc1ccc(S(=O)(=O)/N=C(\CSC(N)=O)Nc2ccccc2)cc1	0.8	1	1.9	21	-1	-87
Cc1cccc(C)c1OCCCCn1cnc2ccccc2c1=O	0.8	5	0.5	19	15	53*
CCOCCCNC(=O)c1cn(C)c2ccc(S(=O)(=O)N(C)C3CCCCC3)cc2c1=O	1	-1	0.8	3	8	23
C(#Cc1ccccc1)Cn1nnc2ccccc21	0.6	-2	0.8	45	9	17
Cn1cccc1Cc1nnc(SCC(=O)Nc2ccc(F)cc2F)n1-c1ccc(F)cc1	0.5	4	0.4	52*	14	58*
SMILES	CYP2C19 act	PostGolgi yeast	CYP2C9 activ	CYP2C19 inhib	PostGolgi ctrl	CYP2C9 inhib
Cc1cc(C)n(CC(O)Cn2c3ccc(Br)cc3c3cc(Br)ccc32)c(=O)n1 (centres undefined)	0.7	99*	0.3	31	103*	69*
Cn1c(SCC(=O)N2CCCC2)nc2ccccc2c1=O	0.8	3	0.8	15	8	21
CC1CCCCC1N1CN=C(Nc2nc3ccccc3s2)NC1 (centres undefined)	1	7	1.1	5	-7	-12
CC12CCC(C(=O)N3CCN(c4ccccc4)CC3)(CC1=O)C2(C)C (centres undefined)	0.5	-6	0.9	54*	0	13
CCn1cc(C(=O)OCC(=O)OC2CC(C)CCC2C(C)C)c(=O)c2ccc(C)nc21 (centres undefined)	0.3	-8	0.5	75*	15	49
CN=C(Nc1ccc(Cl)cc1)c1cccc(C(F)(F)F)c1	0.3	6	0.8	74*	4	23

Screening data as filed in PubChem.
